Assay [1] is described as follows: viability loss in pontine glioma line – cell-based, SU-DIPG-XVII, MIPE5.0, CellTiter-Glo, qHTS, dose response (AID 1347060; cut-off not given, nearly all actives have AC50 up to about 26 µM;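 on AC50: cells exposed to compound for 48 hours before viability readout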). Particulars: CellTiter-Glo ATP luminescence. (In general: In ATP-based viability assays light output follows the ATP content of the culture.)
A short description of assay [2]: viability loss in pontine glioma line – cell-based, JHH-DIPG-1, MIPE4.0, CellTiter-Glo, qHTS, dose response (AID 1347062; cut-off not given, nearly all actives have AC50 up to about 27 µM). As to conditions: JHH-DIPG-1 viability, CellTiter-Glo ATP luminescence.
A short description of assay [3]: viability loss in pontine glioma line – cell-based, SU-DIPG-XXV, MIPE5.0, CellTiter-Glo, qHTS, dose response (AID 1347065; cut-off not given, nearly all actives have AC50 up to about 26 µM;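 further: cells exposed to compound for 48 hours before ATP readout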). As to conditions: CellTiter-Glo ATP luminescence.
The nature of assay [4]: JHH-DIPG-1 glioma cell viability, MIPE5.0 library, CellTiter-Glo luminescence, qHTS (AID 1347067; cut-off not given, nearly all actives have AC50 up to about 26 µM;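 further: cells exposed to compound for 48 hours before readout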). As to conditions: JHH-DIPG-1 glioma viability, CellTiter-Glo ATP luminescence.
Assay [5] in a line: growth inhibition of DIPG cells – cell-based, MIPE5.0 library, qHTS (AID 1347068; cut-off not given, nearly all actives have IC50 up to about 30 µM;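 on IC50: cells exposed to compound for 48 hours before viability readout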). Particulars: SU-DIPG-XXV viability.
Assay [6] is described as follows: compounds altering HSF1 focus formation in cells – imaging, Selleck Cancer Library (AID 1347162; in the data active means plate-normalised HSF1 focus index below about 0.46). As to conditions: human cells, HSF1 nuclear foci imaging, at 10 µM; SSMD: measured here: HSF1 foci SSMD mean; cell count: measured here: cell number; plate-normalised HSF1 focus index: stronger effect = lower value.
The nature of assay [7]: viability loss in pontine glioma line – cell-based, SU-DIPG-IV, MIPE4.0, CellTiter-Glo, qHTS, dose response (AID 1347063; cut-off not given, nearly all actives have AC50 up to about 30 µM;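 further: compound exposure lasted 48 hours before the viability readout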). As to conditions: CellTiter-Glo ATP luminescence.
Assay [8] in a line: viability loss in pontine glioma line – cell-based, SU-DIPG-XIII, MIPE5.0, CellTiter-Glo, qHTS, dose response (AID 1347064; cut-off not given, nearly all actives have AC50 up to about 23 µM;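 on AC50: cells exposed to compound for 48 hours before the viability read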). Particulars: CellTiter-Glo ATP luminescence.
A short description of assay [9]: growth inhibition of DIPG cells – cell-based, MIPE4.0 library, CellTiter-Glo luminescence, qHTS (AID 1347066; cut-off not given, nearly all actives have AC50 up to about 30 µM;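 further: cells exposed to compound for 48 hours before readout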). As to conditions: SU-DIPG-VI viability, CellTiter-Glo ATP luminescence.
The nature of assay [10]: viability loss with induced miR-34 in A549 – imaging, A549 dox-inducible miR-34, nuclei and caspase counts, primary screen (AID 1347080;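 active means compounds whose cell count with miR-34 switched on is under 0.7 times the count with it off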). As to conditions: A549 miR-34 inducible, Hoechst nuclei count, 48 h.
Assay [11] is described as follows: MELAS cybrid and Rieske KO viability enhancers – cell-based, MELAS cybrids, Rieske KO mouse fibroblasts, CellTiter-Glo, primary screen (AID 1508586;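 active means mean z-score across replicates of 1.96 or higher in either the MELAS or the Rieske mutant cell line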;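 further: z relative to plate mean and SD of compound and empty wells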). Particulars: low glucose.
The nature of assay [12]: drug combination growth inhibition, ovarian cancer – cell-based, oncology-focused library, rucaparib conditional, profiling panel (AID 1508598). Particulars: patient-derived ovarian cancer cells, CellTiter-Glo viability, 144 h, stronger effect = lower value.

SMILES strings stand for the structures. Inconclusive results are not listed. The source made the active and inactive calls.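 How the source made its calls, unless noted: active means normalized viability below 100% at a tested concentration; inactive means the rest.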

Regarding `C#CCN(C)CC1=Cc2ccccc2Oc2ccccc21`, the call in assay [1], in assay [2], in [3], in [4] and in [5] was inactive. The compound also yielded an SSMD in [6] of 2.55. In assay [6], the cell count came to 6620. Moreover, the plate-normalised HSF1 focus index in assay [6] was 1.15 (inactive).

Usually AC50 stands for the concentration giving half of the maximal activity seen. `NCc1c[nH]c(=S)n1[C@H]1CCc2c(F)cc(F)cc2C1`: the result in assay [1], in [8], in assay [3], in assay [4] and in assay [5] was inactive. In addition, the AC50 in assay [7] was 9.35 µM (active).

As to `CC[C@@]1([C@@H]2O[C@@H]([C@H]3O[C@@](O)(CO)[C@H](C)C[C@@H]3C)C[C@@H]2C)CC[C@H]([C@]2(C)CC[C@]3(C[C@H](O)[C@@H](C)[C@@H]([C@@H](C)[C@@H](OC)[C@H](C)C(=O)O)O3)O2)O1`, the concentration at half-maximal activity (AC50) in assay [1] was 0.0574 µM (active); in [7], 0.144 µM (active); in [8], 0.456 µM (active); in assay [3] it was 0.456 µM (active); in [4], 0.288 µM (active).

In general, IC50 refers to the concentration that gives 50% inhibition. In the case of `COc1cc(C)c(Sc2cnc(NC(=O)c3ccc(CNC(C)C(C)C)cc3)s2)cc1C(=O)N1CCN(C(C)=O)CC1` (centres undefined), the concentration at half-maximal activity (AC50) in [1] is 14.8 µM (active); in [7] it was 18.7 µM (active); in [8], 8.33 µM (active); in [3] it was 10.5 µM (active); in assay [9], 14.8 µM (active); in assay [4], 16.6 µM (active). Further, the half-inhibitory concentration (IC50) in [5] is 14.8 µM (active).

The term viability denotes a read-out of living cells in per cent, often relative to untreated cells. On to `COC(=O)c1ccc2c(C(=Nc3ccc(N(C)C(=O)CN4CCN(C)CC4)cc3)c3ccccc3)c(O)[nH]c2c1`, for which the half-maximal activity concentration (AC50) was 1.48 µM (active) in assay [1]; 9.35 µM (active) in [7]; 2.09 µM (active) in assay [8]; 1.66 µM (active) in [3]; 5.9 µM (active) in assay [4]. In addition, in [9], the call was inactive. Besides, the IC50 in assay [5] is 3.32 µM (active). Further, the fold change in assay [10] (stronger effect = lower value, cell number ratio, induced over uninduced) was 0.909 (inactive); in assay [10] (measured here: relative caspase fold change +Dox/-Dox) it was 1.19. Besides, the cell count in [10] (measured here: total cells with miR-34 induction, stronger effect = lower value) turned out to be 5790; in assay [10] (measured here: total cells without miR-34 induction) it was 6370; in assay [6], 7520. The compound also came in with an SSMD in assay [6] of 2.23. Also, the plate-normalised HSF1 focus index in [6] was 1.08 (inactive). Moreover, the z-score was -0.457 (inactive) in assay [11] (MELAS cybrid survival, CellTiter-Glo 48 h, stronger effect = higher value) and -1.1 in assay [11] (Rieske KO mouse fibroblast survival, CellTiter-Glo 72 h). For the same compound, the viability is 119% (inactive) in [12] (at 0.000305 µM, OCI-C5x cells, with rucaparib 10 µM, 100% = cells with rucaparib alone); 127% (inactive) in [12] (at 0.000305 µM, OCI-C5x cells, without rucaparib); 103% (inactive) in assay [12] (at 0.000305 µM, OCI-P5x cells, with rucaparib 20 µM, 100% = cells with rucaparib alone); 111% (inactive) in assay [12] (at 0.000305 µM, OCI-P5x cells, without rucaparib); 107% (inactive) in assay [12] (at 0.00122 µM, OCI-C5x cells, with rucaparib 10 µM, 100% = cells with rucaparib alone); 128% (inactive) in [12] (at 0.00122 µM, OCI-C5x cells, without rucaparib). The viability is 95.9% (active) in assay [12] (at 0.00122 µM, OCI-P5x cells, with rucaparib 20 µM, 100% = cells with rucaparib alone); 102% (inactive) in [12] (at 0.00122 µM, OCI-P5x cells, without rucaparib); 114% (inactive) in [12] (at 0.00488 µM, OCI-C5x cells, with rucaparib 10 µM, 100% = cells with rucaparib alone); 118% (inactive) in assay [12] (at 0.00488 µM, OCI-C5x cells, without rucaparib); 95.7% (active) in assay [12] (at 0.00488 µM, OCI-P5x cells, with rucaparib 20 µM, 100% = cells with rucaparib alone); 104% (inactive) in assay [12] (at 0.00488 µM, OCI-P5x cells, without rucaparib). The viability in assay [12] (at 0.0195 µM, OCI-C5x cells, with rucaparib 10 µM, 100% = cells with rucaparib alone) is 120% (inactive); in assay [12] (at 0.0195 µM, OCI-C5x cells, without rucaparib) it was 115% (inactive); in assay [12] (at 0.0195 µM, OCI-P5x cells, with rucaparib 20 µM, 100% = cells with rucaparib alone) it was 94.4% (active); in assay [12] (at 0.0195 µM, OCI-P5x cells, without rucaparib), 97.5% (active); in assay [12] (at 0.0781 µM, OCI-C5x cells, with rucaparib 10 µM, 100% = cells with rucaparib alone), 116% (inactive); in [12] (at 0.0781 µM, OCI-C5x cells, without rucaparib), 116% (inactive). For the same compound, the viability was 93% (active) in assay [12] (at 0.0781 µM, OCI-P5x cells, with rucaparib 20 µM, 100% = cells with rucaparib alone); 96.8% (active) in assay [12] (at 0.0781 µM, OCI-P5x cells, without rucaparib); 128% (inactive) in [12] (at 0.313 µM, OCI-C5x cells, with rucaparib 10 µM, 100% = cells with rucaparib alone); 118% (inactive) in assay [12] (at 0.313 µM, OCI-C5x cells, without rucaparib); 87% (active) in assay [12] (at 0.313 µM, OCI-P5x cells, with rucaparib 20 µM, 100% = cells with rucaparib alone); 97.6% (active) in assay [12] (at 0.313 µM, OCI-P5x cells, without rucaparib). Further, the viability in assay [12] (at 1.25 µM, OCI-C5x cells, with rucaparib 10 µM, 100% = cells with rucaparib alone) was 124% (inactive); in [12] (at 1.25 µM, OCI-C5x cells, without rucaparib) it was 116% (inactive); in assay [12] (at 1.25 µM, OCI-P5x cells, with rucaparib 20 µM, 100% = cells with rucaparib alone), 66.6% (active); in assay [12] (at 1.25 µM, OCI-P5x cells, without rucaparib), 73.9% (active); in assay [12] (at 5 µM, OCI-C5x cells, with rucaparib 10 µM, 100% = cells with rucaparib alone) it was 124% (inactive); in assay [12] (at 5 µM, OCI-C5x cells, without rucaparib), 118% (inactive). Further, the viability in [12] (at 5 µM, OCI-P5x cells, with rucaparib 20 µM, 100% = cells with rucaparib alone) is 51.6% (active); in assay [12] (at 5 µM, OCI-P5x cells, without rucaparib) it was 59.1% (active).

The record behind these values is PubChem BioAssay.
